SENP6 inh: inhibitors of human SENP6 protease; inhibition, % at 10 µM; AID 2599; Recombinant SENP6 catalytic domain, aminoluciferin luminescence; 330,000 compounds, 1.8% hits;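 active means inhibition above about 50% at the single tested dose, limit read from the data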;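 further: plate controls were DMSO wells with enzyme for no effect and DMSO wells lacking enzyme for full effect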
SENP7 inh: SENP7 protease inhibition; Q9BQF6; recombinant SENP7, Z-RLRGG-aminoluciferin luminescence, 40 min; inhibition, % at 5 µM; 330,000 compounds, 1.5% hits; AID 434973;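 active means inhibition above about 50% at the single test dose, limit read from the data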;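 further: plate controls were DMSO with enzyme for no effect and no enzyme buffer wells for full effect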
HSP90 inh: inhibitors of HSP90 luciferase refolding in rabbit reticulocyte lysate. luciferase refolding luminescence, 3 h. 290,000 compounds, 0.91% hits. inhibition, % at 5.6 µM;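 active means inhibition above the screen-wide mean plus 3 SD, computed separately per campaign, cut at about 16% in these data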;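 further: 0% = DMSO wells and 100% = 60 µM geldanamycin wells; inhibitors lower the luminescence because luciferase stays unfolded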
LGR2 antag: inhibitors of bursicon-induced Drosophila LGR2 receptor cAMP signaling | inhibition, % at 9.99 µM | HEK293 LGR2, CRE-luciferase, bursicon-stimulated, 4 h | 380,000 compounds, 0.35% hits;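 active means drop in luminescence signal, shown as inhibition above about 50% in the replicate tests, limit read from the data, passing the limit was not always enough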;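 further: agonist challenge used bursicon conditioned medium at about half maximal strength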
SENP8 block-1: SENP8 protease inhibition; Q96LD8; purified SENP8, Z-RLRGG-aminoluciferin cleavage, luminescence; inhibition, % at 10 µM; 330,000 compounds, 1.2% hits; in the data active means inhibition above about 50%
Target sequence (Q96LD8 whole entry, looked up): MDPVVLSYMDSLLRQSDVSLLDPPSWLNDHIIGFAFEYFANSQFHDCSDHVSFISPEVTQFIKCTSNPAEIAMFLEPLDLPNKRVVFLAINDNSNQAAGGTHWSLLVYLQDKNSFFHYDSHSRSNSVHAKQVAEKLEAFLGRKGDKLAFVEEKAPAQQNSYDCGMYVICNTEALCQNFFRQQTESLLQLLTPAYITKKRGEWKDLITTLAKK
SENP8 block-2: inhibitors of human SENP8 protease; Q96LD8; recombinant SENP8, Nedd8 substrate fluorescence; inhibition, % at 20 µM; 360,000 compounds, 0.64% hits; in the data active means inhibition mostly above about 40%, no sharp cut-off; inactive means mostly below about 27%
SENP8 conf: confirmation of human SENP8 protease inhibitors; shares compounds with SENP7 inh; 6,200 compounds, 40% hits; Recombinant SENP8, Z-RLRGG-aminoluciferin luminescence, 60 min; inhibition, % at 12.5 µM;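 active means mean inhibition across replicates above about 50%, limit read from the data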
SENP6 confirm: confirmation of human SENP6 protease inhibitors; shares compounds with SENP7 inh; recombinant SENP6, Z-RLRGG-aminoluciferin luminescence; inhibition, % at 12.5 µM; 6,200 compounds, 58% hits
SENP7 confirm: confirmation of human SENP7 protease inhibitors; recombinant SENP7, Z-RLRGG-aminoluciferin luminescence, 40 min; 6,200 compounds, 69% hits; shares compounds with SENP7 inh; inhibition, % at 12.5 µM
Casp3 SENP sel: selectivity test for SENP inhibitors: human caspase-3 inhibition; 6,200 compounds, 60% hits; purified caspase-3, Z-DEVD-aminoluciferin luminescence, 60 min; shares compounds with SENP7 inh; inhibition, % at 12.5 µM;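 active means mean inhibition above about 50%, limit read from the data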;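 further: plate controls were enzyme with DMSO for no effect and wells without caspase-3 for full effect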
Target sequence (P42574 28-227 limits assumed): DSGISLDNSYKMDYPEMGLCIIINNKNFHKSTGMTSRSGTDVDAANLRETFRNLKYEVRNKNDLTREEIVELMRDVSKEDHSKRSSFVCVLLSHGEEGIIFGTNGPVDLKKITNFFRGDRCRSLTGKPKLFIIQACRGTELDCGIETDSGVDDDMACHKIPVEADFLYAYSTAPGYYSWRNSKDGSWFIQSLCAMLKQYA
Luc interf: interferes with luciferase luminescence in SENP counter-screen; Pre-incubated SENP8/Z-RLRGG-aminoluciferin, luciferase luminescence interference; 6,200 compounds, 39% hits; inhibition, % at 12.5 µM; shares compounds with SENP7 inh;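 active means mean inhibition above about 50% when retested at one dose, limit read from the data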;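 further: plate controls were DMSO wells with completed reaction for no effect and substrate without enzyme for full effect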
Numbers without * were called inactive. Compounds with a hit are over-represented: about 2.3% of the library has one in this group of screens.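 How the source made its calls, unless noted: active means mean inhibition above about 50% in the one-dose retest (limit read from the data); inactive means the rest.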

How did C/C=C/c1ccc([C@H]2[C@H](CO)N(C(C)=O)C23CN(C(=O)c2ccncc2)C3)cc1 do in these assays?
LGR2 antag: -2

How did O=C1/C(=C\c2cccnc2)CCc2ccccc21 do in these assays?
SENP6 inh: 74*; SENP7 inh: 12; HSP90 inh: -1; SENP8 block-1: 26; SENP8 block-2: 18; SENP8 conf: 75*; SENP6 confirm: 63*; SENP7 confirm: 24; Casp3 SENP sel: 2; Luc interf: 84*

How did O=C(Nc1nnc(SCc2ccccc2)s1)c1cccs1 do in these assays?
SENP6 inh: 86*; SENP7 inh: 53*; HSP90 inh: -1; SENP8 block-1: 69*; SENP8 block-2: -197; SENP8 conf: -4; SENP6 confirm: 25; SENP7 confirm: 36; Casp3 SENP sel: 30; Luc interf: 6

How did COc1cccc(NC(=O)Nc2cccnc2)c1 do in these assays?
SENP6 inh: -8; SENP7 inh: 7; HSP90 inh: 4; LGR2 antag: -61; SENP8 block-1: -10; SENP8 block-2: -2

What do the screens show for `COc1ccccc1N1CC(C(=O)Nc2ccc3c(c2)OCO3)CC1=O` (stereo not drawn)?
SENP6 inh: 1; SENP7 inh: 2; HSP90 inh: -4; SENP8 block-1: 0; SENP8 block-2: 1

Results for Nc1nc2ccccc2n1/N=C/c1ccc(Br)cc1 ?
SENP6 inh: 76*; SENP7 inh: -1; HSP90 inh: 5; LGR2 antag: -47; SENP8 block-1: 67*; SENP8 block-2: 13; SENP8 conf: 60*; SENP6 confirm: 63*; SENP7 confirm: 90*; Casp3 SENP sel: 49; Luc interf: 10

What do the screens show for `O=C(/C=C/c1ccccc1Cl)Nc1ccccc1`?
SENP6 inh: 97*; SENP7 inh: 99*; HSP90 inh: 13; SENP8 block-1: 96*; SENP8 block-2: 22; SENP8 conf: 8; SENP6 confirm: 99*; SENP7 confirm: 103*; Casp3 SENP sel: 94*; Luc interf: 95*

What do the screens show for `COc1n[nH]c(C(=O)Nc2cc(Cl)ccc2Cl)c1[N+](=O)[O-]`?
SENP6 inh: 55*; SENP7 inh: 10; HSP90 inh: -4; LGR2 antag: -11; SENP8 block-1: 7; SENP8 block-2: 14; SENP8 conf: 19; SENP6 confirm: 18; SENP7 confirm: 42; Casp3 SENP sel: 26; Luc interf: 6

What do the screens show for `CC(=O)Nc1ccc2c(c1)C(=O)N(C)[C@H]1CC[C@H](CC(=O)Nc3ccccc3Cl)O[C@@H]1CO2`?
LGR2 antag: -4

Results for Cc1cc(=O)[nH]c(N/N=C/c2c(C)nn(-c3ccccc3)c2Cl)n1 ?
SENP6 inh: 6; SENP7 inh: -4; HSP90 inh: 0; LGR2 antag: -23; SENP8 block-1: 0; SENP8 block-2: 30

Results for c1ccc(-c2nccc(-c3ccco3)n2)nc1 ?
SENP6 inh: -1; SENP7 inh: 7; HSP90 inh: 0; LGR2 antag: -4; SENP8 block-1: -5; SENP8 block-2: -5

Results for CC(CCC(=O)NN)C1CCC2C3CCC4CC(O)CCC4(C)C3CCC12C (stereo not drawn) ?
LGR2 antag: 17; SENP8 block-2: 8

What do the screens show for `O=C(C1CCC1)N1CC2(C1)[C@@H](c1ccccc1)[C@H](CO)N2C(=O)c1ccccn1`?
LGR2 antag: -4

Screening data: PubChem BioAssay, several laboratories
